About 83,000 compounds went through this panel and 20% of them were active in at least one assay; those are over-represented in the sample as a whole.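 Cells were grown in 96-well plates and exposed to the test compound at a single concentration for 48 hours; results are reported as percent growth, with values below 10 considered active.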 Calls of active or inactive are those of the source.
The compounds below were run on MDA-MB-468 breast (assay: NCI-60 one-dose screen, 48 h (100 = growth as untreated, 0 = no growth, -100 = all killed)). Conditions: 10 µM unless noted.

SMILES | growth
O=C(/C(=C/c1ccc([N+](=O)[O-])cc1)c1ccccc1)c1ccccc1 | 51.4% (inactive)
Cc1c2cc[nH]c(=O)c2c(C)c2c1[nH]c1ccc(OC(=O)c3ccccc3)cc12 | 12.6% (inactive)
COc1cc(/C=C\c2cc(OC)c(OC)c(OC)c2)cc(N/C=C\C(=O)c2c[nH]c3ccccc23)c1OC | -55.8% (active)
COC(=O)CNC(=O)[C@H](Cc1ccccc1)NCc1ccncc1 | 97.4% (inactive)
CCCCCCCCCCCCCCCCNC(=O)Nc1ccc2ccccc2c1 | 94.3% (inactive)
O=C1CCC/C=C\C[C@H]2C=CC(=O)/C2=C/C[C@H](C/C=C\CC(F)(F)F)O1 | -46.5% (active)
CCN1C(=O)c2ccc3c4c(ccc(c24)C1=O)C(=O)N(CCCNCc1ccccc1OC)C3=O | -71.4% (active)
Oc1ccc(CSc2nnc(-c3cnccn3)o2)c2cccnc12 | 7.59% (active)
COc1ccc(NNS(=O)(=O)O)cc1 | 99.3% (inactive)
c1ccc(-c2nc3sc(-c4ccccc4)cn3n2)cc1 | 85.2% (inactive)
COc1cc(/C=C/C(=O)c2ccc(NC(=O)CSc3nnc(-c4ccc5nc(-c6ccccc6)[nH]c5c4)o3)cc2)cc(OC)c1OC | 94.9% (inactive)
Cc1ccc(-c2csc(NC(=O)N3CCN(c4cc5c(cc4F)c(=O)c(C(=O)O)cn5C4CC4)CC3)n2)cc1 | -5.11% (active)
N#Cc1ccc(NC(=O)Nc2cccc(C#N)c2)cc1 | 46.5% (inactive)
Clc1ccc(Cc2ccncc2)cc1 | 99.2% (inactive)
COc1cc(C(=O)/C=C/c2c(-c3cccs3)nc3ccccn23)cc(OC)c1OC | -30.4% (active)

Reference: PubChem BioAssay (NCI)
